Screens from PubChem BioAssay.
IL1B secr inh: qHTS for Inhibitors of Inflammasome Signaling: IL-1-beta AlphaLISA Primary Screen. 360,000 tested, 4.7% active. THP-1 LPS/ATP IL-1B secretion, AlphaLISA, 16 h; stronger effect = lower value. activity change, % at 57.5 µM; in the data active means activity change below about -50%; inconclusive means mostly about -30% to -49%
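Secreted IL-1B measured by AlphaLISA bead assay after 16 h compound exposure of THP-1 cells; compounds (final up to 57.5 uM) added 1 h before LPS (250 ng/mL) and ATP (1.25 mM) stimulation; lower signal means less secretion.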
TGFb inhibitor: qHTS for Inhibitors of TGF-b; HepG2 CAGA-GFP TGF-b/SMAD3 reporter, GFP fluorescence, 18 h; TGF-beta stimulated, 500 pg/mL final; Potency, µM (highest dose often 46.1 µM), hits mostly inhibitors; 410,000 tested, 1.2% active; further: nearly all actives have a fitted effect of over 65% in size
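Inhibition of TGF-beta-driven CAGA-GFP reporter expression in HEPG2 cells is measured by cellular GFP fluorescence after 18 h stimulation with 500 pg/mL recombinant TGF-beta in 1% FBS medium at 37 degrees C.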
ATXN viability: Viability Counterscreen for Primary qHTS for Inhibitors of ATXN expression; 400,000 tested, 0.49% active; S2 cells (HEK-293 line with an ATXN2-luciferase reporter) viability, CellTiter-Fluor protease fluorescence, 24 h; Potency, µM (doses to about 56.7 µM), most hits filed as cytotoxic; further: nearly all actives have a fitted effect of over 40% in size
HepG2 tox-1: qHTS for Inhibitors of TGF-b: Cytotox Counterscreen. HepG2 CAGA-GFP viability, ATP luminescence, 18 h. Potency, µM (series often up to 46.1 µM), actives largely listed as cytotoxic. 410,000 tested, 0.76% active
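HepG2 CAGA-GFP cells (1000/well, DMEM with 1% FBS) received compound, then TGF-beta at 500 pg/mL final, and were incubated 18 hours at 37 degrees C. Viability was read by CellTiter-Glo luminescence. Media-only wells were set as complete cell-killing and DMSO as no toxicity.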
ATXN2 expr inh: Primary qHTS for Inhibitors of ATXN expression; HEK-293 ATXN2-luciferase reporter, luminescence, 24 h; Potency, µM (titrated, usually from 57 µM), usual class: inhibitors; 360,000 tested, 0.72% active; further: nearly all actives have a fitted effect of over 55% in size
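ATXN2-luciferase reporter cells (luciferase flanked by upstream and downstream ATXN2 gene portions) were treated 24 h at 37 °C with compounds at up to 57 uM. SteadyGlo luminescence gave expression; GF-AFC fluorescence gave viability.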
TGFb CAGA inh: qHTS for Inhibitors of TGF-b: Confirmation of Cherry Picks; AID 720534, 2013; shares compounds with TGFb inhibitor; HepG2 CAGA-GFP TGF-b reporter, GFP fluorescence, 18 h; cells stimulated with TGF-beta, 500 pg/mL; Potency, µM (top dose mostly 46.1 µM), actives largely listed as inhibitors; 1,600 tested, 63% active; further: nearly all actives have a fitted effect of over 65% in size
HepG2 tox-2: qHTS for Inhibitors of TGF-b: Cytotox Counterscreen for Cherry Picks. shares compounds with TGFb inhibitor. HepG2 CAGA-GFP viability, ATP luminescence, 18 h; cells stimulated with TGF-beta, 500 pg/mL. Potency, µM (top dose mostly 46.1 µM), actives largely listed as inhibitors. 1,600 tested, 27% active. AID 720535, 2013; further: nearly all actives have a fitted effect of over 70% in size
TGFb CCL64 inh: qHTS for Inhibitors of TGF-b: CCL64 Cells Orthogonal Assay for Cherry Picks; shares compounds with TGFb inhibitor; 1,600 tested, 41% active; Potency, µM (titrated, usually from 46.1 µM), hits mostly inhibitors; CCL64 CAGA-GFP reporter, TGF-b stimulated, GFP fluorescence, 18 h; further: nearly all actives have a fitted effect of over 65% in size
COP TGFb inh: qHTS for Inhibitors of TGF-b: Hit Validation in HepG2 Cells using COP promoter; shares compounds with TGFb inhibitor; HepG2 COP-GFP TGF-b reporter, GFP fluorescence, 18 h; cells stimulated by added recombinant TGF-beta; Potency, µM (titrated, usually from 46.1 µM), most hits filed as inhibitors; 1,600 tested, 3% active; AID 720537, 2013; further: nearly all actives have a fitted effect of over 70% in size
Numbers stand for hits; – = inactive; ? = inconclusive; · = not tested or not shown; ! = not active in a repeat. Shown are actives, neighbours in structure and some others; about 5.7% of the full set was active somewhere. Unless noted, the call rests on the fitted dose curve; in most records, active means well fitted curve in the direction sought with a large enough effect; inconclusive means small, poorly fitted or top-dose-only effect, or another doubt; inactive means no such curve, though single readings can be large; an effect the other way counts as inactive or inconclusive.

SMILES	IL1B secr inh	TGFb inhibitor	ATXN viability	HepG2 tox-1	ATXN2 expr inh	TGFb CAGA inh	HepG2 tox-2	TGFb CCL64 inh	COP TGFb inh
COc1ccc(C(CNC(=O)C(C)c2ccc3cc(OC)ccc3c2)N(C)C)cc1 (centres undefined)	–	–	–	–	–	·	·	·	·
COc1ccc(/C=C2\COc3ccccc3C2=O)cc1OC	-98	16µM	–	–	–	?	?	18µM	–
CN1CCN(CC(O)COc2ccc(S(=O)(=O)N3CCOCC3)cc2)CC1 (centres undefined)	–	–	–	–	–	·	·	·	·
CCOC(=O)c1c(C)oc2c1C(=O)c1ccccc1C2=O	–	5.01µM	–	5.01µM	?	5.17µM	5.8µM	4.61µM	16.4µM
CC(=O)OC1CCC2(C)C(CCC3C4CC=C(C(C)=O)C4(C)OC(=O)CC32)C1 (centres undefined)	-107	4µM	2.5µM	13µM	·	18µM	12µM	2.9µM	?
COc1cccc(C(=O)C2CCCN(Cc3cn(C)nc3-c3ccccc3)C2)c1 (centres undefined)	–	–	–	–	·	·	·	·	·
COc1nc(Nc2nc3ccccc3c(=O)[nH]2)nc2ccc(C)cc12	-82	5.6µM	?	–	–	4.1µM	4.1µM	1.5µM	–
CC[C@]12c3[nH]c4ccc(Cl)cc4c3CCN1C(=O)[C@@H](CC(=O)NCC13CC4CC(CC(C4)C1)C3)C[C@@H]2C(=O)N1CCN(C(=O)C2CC2)CC1	–	10µM	?	–	25µM	9.2µM	?	23µM	–
CCOc1ccc(CCN2C(=S)N([C@@H](CC(C)C)CN3CCCC3CN3C(=S)NC[C@@H]3Cc3ccc(O)cc3)C[C@@H]2Cc2ccccc2)cc1 (some centres undefined)	?	?	–	–	–	?	–	?	–
O=C(/C=C/c1cccc([N+](=O)[O-])c1)c1cccs1	-88	8.9µM	?	–	?	12µM	18µM	5.8µM	–
COc1ccc(NC(=O)c2oc3c(c2C)-c2nn(Cc4ccccc4Cl)cc2CC3)cc1OC	·	?	·	–	·	·	·	·	·
COc1ccc(/C(C)=N/N=C(N)N)c(O)c1	–	–	–	–	–	·	·	·	·
COc1ccccc1N1CCN(C(=O)c2ccc(C(C)(C)C)cc2)CC1	–	–	–	–	–	·	·	·	·
CC(=NNc1nc2ccccc2o1)c1cc2ccccc2cn1	-102.3	0.316µM	–	–	?	?	18.4µM	?	–
O=C(COc1ccccc1)N[C@@H]1c2ccccc2CC[C@H]1OCc1ccccc1	–	16µM	–	–	–	?	?	18µM	–
O=C(/C(=N\Nc1ccc([N+](=O)[O-])cc1)Sc1nnnn1-c1ccccc1)c1ccccc1	–	7.94µM	–	–	–	?	23.1µM	20.6µM	–
CCOc1cc(/C=C2\COc3ccccc3C2=O)cc(Br)c1OCC(=O)N(C)C	-103	3.5µM	·	13µM	22µM	16µM	?	15µM	?
CCOC(=O)c1[nH]c2c(c1C)C(=O)CC(c1ccco1)C2 (centres undefined)	–	?	?	–	–	7.3µM	–	2.1µM	?
CN(c1ccc(F)cc1)S(=O)(=O)c1ccc(Cl)c(C(=O)Nc2ccc3c(c2)CCC3)c1	–	11µM	–	–	–	?	–	–	–
O=C(CNC(=O)C(c1ccccc1)c1ccccc1)OCC(=O)c1cccc2ccccc12	·	–	·	–	·	·	·	·	·
Cc1cccc(C)c1NC(=O)Cn1c(=O)n(Cc2ccc3c(c2)OCO3)c(=O)c2oc3ccccc3c21	·	–	·	–	·	·	·	·	·
C=C1CC2C3CCC4=CC(=O)C=C[C@]4(C)[C@@]3(F)[C@@H](O)C[C@]2(C)[C@@]1(O)C(=O)COC(C)=O (some centres undefined)	·	·	–	·	·	·	·	·	·
CCOC(=O)C1CCCN(C(=O)c2ccc3c(c2)N(Cc2ccccc2)C(=O)c2ccccc2S3(=O)=O)C1 (centres undefined)	·	·	·	–	·	·	·	·	·
CCCCCn1c(CCCNC(=O)c2ccc(Cl)cc2)nc2ccccc21	·	?	–	–	–	·	·	·	·
COC(=O)C1(CC2CC(c3cccc(Br)c3)=NO2)CCN(C(=O)OC(C)(C)C)CC1 (centres undefined)	–	?	–	–	–	23µM	?	?	–
SMILES	IL1B secr inh	TGFb inhibitor	ATXN viability	HepG2 tox-1	ATXN2 expr inh	TGFb CAGA inh	HepG2 tox-2	TGFb CCL64 inh	COP TGFb inh
O=S(=O)(c1ccccc1F)N1CCN(Cc2cc3c(cc2Br)OCCO3)CC1	–	12.6µM	–	–	–	?	–	?	–
CCOc1ccc(NC(=O)/C=C\C(=O)N(c2ccc(C(C)C)cc2)C(C(=O)NCc2ccco2)c2ccc(F)cc2)cc1 (centres undefined)	·	?	·	–	·	·	·	·	·
COc1ccc(OCC(O)CN2CCCCCC2)cc1 (centres undefined)	–	–	–	–	–	·	·	·	·
CCO[C@@H]1OC(C(=O)NCc2nc3ccccc3[nH]2)=C[C@H](C(C)(C)C)[C@H]1CCCO	–	1.58µM	?	–	–	?	–	?	–
O=C(c1ccccc1)N1N=C(c2ccccc2O)CC1c1ccccc1 (centres undefined)	–	?	–	–	–	·	·	·	·
O=C(O)c1ccccc1NS(=O)(=O)c1cccc(C(F)(F)F)c1	–	–	–	–	–	·	·	·	·
CC(CCc1ccccc1)NC(=O)CN1CCOc2ccccc21 (centres undefined)	–	–	–	–	–	·	·	·	·
COc1cc(C2c3c(-c4ccccc4O)n[nH]c3C(=O)N2Cc2ccco2)ccc1OCC(C)C (centres undefined)	·	?	·	–	·	·	·	·	·
COc1ccc(/C=N/n2cnc3c([nH]c4ccc(F)cc43)c2=O)cc1CN1CCCC1	–	7.08µM	–	7.08µM	·	16.4µM	23.1µM	23.1µM	?
O=C(c1cccs1)N1CCN(c2nc3ccccc3s2)CC1	–	–	–	–	–	·	·	·	·
